The values that follow come from PubChem BioAssay.

A short description of test [1]: antimalarial activity against Dd2 strain (AID 2302;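 active = growth inhibition above 50% at the single 2 µM test dose, taken to imply half-maximal potency below 2 µM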;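 note: 0% = DMSO untreated growth and 100% = chloroquine plus artemisinin killed control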). Particulars: P. falciparum Dd2 in RBCs, LDH growth readout, 72 h; at 2 µM; stronger effect = higher value.
Test [2] can be described thus: HepG2 cytotoxicity, primary screen, cytotoxicity control for P. falciparum antimalarial project, cell-based, ATP luminescence (AID 2303;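 active = inhibition above 50%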;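 note: 0% = DMSO wells and 100% = digitonin-killed cells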). The conditions noted are these: HepG2 viability, 24-48 h, at 10 µM, stronger effect = higher value.
Test [3] concerns the target L-lactate dehydrogenase (Plasmodium falciparum (isolate CDC / Honduras)) (UniProt Q27743). As to the kind of experiment: PfLDH activity inhibition – cell lysate, 3D7 strain, counter-screen for P. falciparum growth inhibition project (AID 2304).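 Note: 0% = vehicle and 100% = reference inhibitor.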 The conditions noted are these: P. falciparum 3D7 crude extract, LDH APAD/NBT absorbance; at 2 µM; stronger effect = higher value.
The nature of test [4]: inhibition of 3D7 malaria parasite growth – strain 3D7 (AID 2306).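 Note: 0% = DMSO wells and 100% = chloroquine plus artemisinin control wells.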 Particulars: P. falciparum 3D7 erythrocytic growth, LDH absorbance, 72 h; at 2 µM; stronger effect = higher value.
Test [5] addresses Calcium-dependent protein kinase 1 (Plasmodium falciparum (isolate 3D7)) (UniProt P62344). As to the kind of experiment: PfCDPK1 kinase inhibitors, biochemical, TCAMS library (AID 1159585; cut-off not given, nearly all actives have IC50 up to about 0.98 µM;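 note: inhibitors leave more ATP so luminescence rises with inhibition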). The conditions noted are these: recombinant PfCDPK1, Kinase-Glo ATP depletion luminescence.
Test [6] addresses Plasmodium falciparum protein kinase 6 (PK6, PF3D7_1337100) (UniProt Q8IDW1). As to the kind of experiment: PfPK6 kinase inhibitors, biochemical, TCAMS library (AID 1159586). The conditions noted are these: recombinant PfPK6, Kinase-Glo ATP depletion luminescence.
Test [7] has as its target Protein kinase 7 (PK7), Plasmodium falciparum 3D7 (PF3D7_0213400) (UniProt Q7YTF7). As to the kind of experiment: inhibition of Plasmodium PK7 catalytic activity – biochemical, TCAMS antimalarial set, Kinase-Glo luminescence (AID 1159587). The conditions noted are these: recombinant PfPK7, Kinase-Glo ATP depletion luminescence.
Test [8] has as its target Calcium-dependent protein kinase 4 (Plasmodium falciparum (isolate 3D7)) (UniProt Q8IBS5). As to the kind of experiment: PfCDPK4 kinase inhibitors, biochemical, TCAMS library (AID 1159588; cut-off not given, nearly all actives have IC50 up to about 0.91 µM). Particulars: recombinant PfCDPK4, Kinase-Glo ATP depletion luminescence.

SMILES strings stand for the structures. Unmarked numbers belong to inactive results. For some of these results: Measured potencies and affinities stand elsewhere. Calls of active or inactive are those of the source. Unless noted, the rule behind the calls is not given here.

Calcium-dependent protein kinase 4 (Plasmodium falciparum (isolate 3D7)), sequence (Q8IBS5 whole entry, looked up): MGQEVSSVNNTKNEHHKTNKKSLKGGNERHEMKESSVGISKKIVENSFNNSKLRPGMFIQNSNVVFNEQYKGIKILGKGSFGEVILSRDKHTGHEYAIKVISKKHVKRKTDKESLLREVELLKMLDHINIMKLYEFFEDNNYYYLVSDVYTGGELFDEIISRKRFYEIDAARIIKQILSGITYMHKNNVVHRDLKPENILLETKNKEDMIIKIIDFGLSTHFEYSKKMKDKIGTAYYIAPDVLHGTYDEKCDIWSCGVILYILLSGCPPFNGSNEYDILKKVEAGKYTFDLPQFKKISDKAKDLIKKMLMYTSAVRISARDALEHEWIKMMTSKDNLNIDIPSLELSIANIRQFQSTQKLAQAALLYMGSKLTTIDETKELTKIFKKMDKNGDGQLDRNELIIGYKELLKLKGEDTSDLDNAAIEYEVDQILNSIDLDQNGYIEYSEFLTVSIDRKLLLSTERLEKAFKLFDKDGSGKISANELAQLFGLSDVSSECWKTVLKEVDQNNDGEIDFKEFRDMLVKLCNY
Calcium-dependent protein kinase 1 (Plasmodium falciparum (isolate 3D7)), sequence (P62344 whole entry, looked up): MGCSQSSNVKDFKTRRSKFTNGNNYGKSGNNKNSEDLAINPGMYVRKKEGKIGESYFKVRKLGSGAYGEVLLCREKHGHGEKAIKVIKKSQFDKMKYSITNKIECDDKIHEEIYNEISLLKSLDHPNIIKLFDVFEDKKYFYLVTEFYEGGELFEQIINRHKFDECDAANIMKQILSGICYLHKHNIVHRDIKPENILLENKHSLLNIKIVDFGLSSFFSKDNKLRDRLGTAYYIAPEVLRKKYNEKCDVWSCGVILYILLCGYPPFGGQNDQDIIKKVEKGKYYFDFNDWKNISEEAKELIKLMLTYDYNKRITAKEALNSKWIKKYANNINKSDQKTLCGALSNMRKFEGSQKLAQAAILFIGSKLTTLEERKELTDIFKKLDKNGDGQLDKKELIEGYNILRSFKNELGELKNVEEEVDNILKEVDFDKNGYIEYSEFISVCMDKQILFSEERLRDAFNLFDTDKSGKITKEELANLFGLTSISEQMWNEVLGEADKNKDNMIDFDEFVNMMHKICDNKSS
L-lactate dehydrogenase (Plasmodium falciparum (isolate CDC / Honduras)), sequence (Q27743 whole entry, looked up): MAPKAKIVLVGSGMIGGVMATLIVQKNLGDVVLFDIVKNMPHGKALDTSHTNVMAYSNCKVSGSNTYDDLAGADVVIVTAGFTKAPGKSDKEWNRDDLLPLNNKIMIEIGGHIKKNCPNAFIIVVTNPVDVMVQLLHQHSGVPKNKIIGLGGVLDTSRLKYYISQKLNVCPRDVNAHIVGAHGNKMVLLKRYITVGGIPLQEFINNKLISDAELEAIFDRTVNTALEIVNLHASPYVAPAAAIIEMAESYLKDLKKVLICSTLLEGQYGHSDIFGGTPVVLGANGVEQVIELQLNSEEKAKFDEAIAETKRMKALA
Plasmodium falciparum protein kinase 6 (PK6, PF3D7_1337100), sequence (Q8IDW1 1-305): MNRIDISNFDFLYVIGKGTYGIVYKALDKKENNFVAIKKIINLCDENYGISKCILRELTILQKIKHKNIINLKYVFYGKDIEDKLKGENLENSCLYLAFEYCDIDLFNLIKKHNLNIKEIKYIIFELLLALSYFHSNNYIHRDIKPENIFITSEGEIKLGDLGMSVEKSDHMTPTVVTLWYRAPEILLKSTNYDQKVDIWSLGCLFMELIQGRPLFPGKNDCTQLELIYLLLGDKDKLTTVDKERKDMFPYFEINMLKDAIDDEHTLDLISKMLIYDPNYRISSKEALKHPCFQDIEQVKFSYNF
Protein kinase 7 (PK7), Plasmodium falciparum 3D7 (PF3D7_0213400), sequence (Q7YTF7 1-343): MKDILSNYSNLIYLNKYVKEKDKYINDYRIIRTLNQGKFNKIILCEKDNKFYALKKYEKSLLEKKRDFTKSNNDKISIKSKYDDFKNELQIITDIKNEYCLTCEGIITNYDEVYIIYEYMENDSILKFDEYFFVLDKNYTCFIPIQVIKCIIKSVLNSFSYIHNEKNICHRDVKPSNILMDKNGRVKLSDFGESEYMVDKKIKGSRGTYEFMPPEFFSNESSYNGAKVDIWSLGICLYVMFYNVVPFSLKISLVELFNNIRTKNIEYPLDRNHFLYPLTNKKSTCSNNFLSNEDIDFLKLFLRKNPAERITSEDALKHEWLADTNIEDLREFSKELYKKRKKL

Regarding `Cc1cc(Nc2cccc(C(F)(F)F)c2)nc(N)n1`, the values for the growth inhibition in test [1] and in test [4] were 24% and 98% (active), respectively. The inhibition was 5% in test [2] and 1% in test [3]. Besides, the outcome in test [5], in test [6], in test [7] and in test [8] was inactive.

As for `O=c1cc(NCCC2CC=CCN2Cc2ccc(Cl)c(Cl)c2)[nH]c2ccccc12` (stereo not given), the results for the growth inhibition in test [1] and in test [4] were 77% (active) and 94% (active), respectively. Moreover, the inhibition in test [2] is 7%; in test [3], 4%. The result in test [5], in test [6], in test [7] and in test [8] was inactive.

On to `Nc1nc2ccc(S(=O)(=O)Nc3ccc(C(=O)N[C@@H](CCC(=O)O)C(=O)O)c(F)c3)cc2c(=O)[nH]1`, for which the growth inhibition in test [1] was 16%; in test [4] it was 97% (active). The inhibition was 37% in test [2] and 4% in test [3]. Besides, the outcome in test [5], in test [6], in test [7] and in test [8] was inactive.

As to `CCOC(=O)c1c(C)n(-c2ccccc2)c2ccc(O)cc12`, the growth inhibition in test [1] is 87% (active); in test [4], 101% (active). Further, the values for the inhibition in test [2] and in test [3] were -7% and -4%, respectively. For the same compound, the outcome in test [5], in test [6], in test [7] and in test [8] was inactive.

For `CN(C)CCOc1ccc(-c2cc(-c3ccc(Cl)c(O)c3)c(-c3ccncc3)o2)cc1`, the growth inhibition was 99% (active) in test [1] and 102% (active) in test [4]. In addition, the results for the inhibition in test [2] and in test [3] were 39% and 2%, respectively. For the same compound, the outcome in test [5], in test [6], in test [7] and in test [8] was inactive.

With `COc1ccc(CNC2CCN(C)CC2)cc1-c1ccc(OC)c(S(=O)(=O)NCc2ccccc2)c1`, the growth inhibition is 95% (active) in test [1] and 99% (active) in test [4]. The inhibition in test [2] is 10%; in test [3] it was 5%. The result in test [5], in test [6], in test [7] and in test [8] was inactive.

In the case of `CC1(C)N=C(N)N=C(N)N1OCCCCON1C(N)=NC(N)=NC1(C)C`, the growth inhibition in test [1] is 95% (active); in test [4], 97% (active). Further, the inhibition was 54% (active) in test [2] and 4% in test [3]. Also, the result in test [5], in test [6], in test [7] and in test [8] was inactive.

Take `Cc1cc(N[C@@H](CC(C)C)C(=O)NCc2cccc(F)c2)nc(NCCc2ccc(F)cc2)n1`: the growth inhibition in test [1] is 6%; in test [4], 90% (active). For the same compound, the inhibition in test [2] was 0%; in test [3], -2%. The result in test [5], in test [6], in test [7] and in test [8] was inactive.

`c1cc(CN2CCCCC2)cc(-c2cccc(-c3nc4ccccc4[nH]3)c2)c1`: the growth inhibition is 37% in test [1] and 100% (active) in test [4]. The inhibition is 39% in test [2] and 0% in test [3]. The result in test [5], in test [6], in test [7] and in test [8] was inactive.

Regarding `CCCNCc1ccc(-c2ccc(CN(CCOC)C(=O)CCc3ccc(OC)cc3)cc2)nc1`, the results for the growth inhibition in test [1] and in test [4] were 29% and 98% (active), respectively. Further, the inhibition was 11% in test [2] and -1% in test [3]. The result in test [5], in test [6], in test [7] and in test [8] was inactive.

As to `Cc1c[nH]c2cc(/C=C/C(=O)NC3CCC(CCN4CCc5ccc(C#N)cc5CC4)CC3)ccc12` (stereo not given), the growth inhibition in test [1] was 59% (active); in test [4], 95% (active). Also, the inhibition in test [2] was -1%; in test [3] it was -2%. Moreover, the result in test [5], in test [6], in test [7] and in test [8] was inactive.

With `Cc1ccc(C(NC(=O)Cc2ccccc2)c2ccc3cccnc3c2O)cc1` (stereo not given), the growth inhibition in test [1] is 77% (active); in test [4], 94% (active). In addition, the figures for the inhibition in test [2] and in test [3] were 47% and 6%, respectively. For the same compound, the outcome in test [5], in test [6], in test [7] and in test [8] was inactive.

Regarding `CC(=O)c1ccc(NC(=O)Nc2ccc(N(C)c3ccnc(NC4CC4)n3)cc2)cc1`, the growth inhibition was 60% (active) in test [1] and 100% (active) in test [4]. The inhibition in test [2] was 59% (active); in test [3], 1%. Besides, the outcome in test [5], in test [6], in test [7] and in test [8] was inactive.

Turning to `COCCNCc1ccc(-c2ccc(CNC3CCN(Cc4ccccc4)CC3)cc2)cc1`, the growth inhibition in test [1] was 61% (active); in test [4] it was 100% (active). The figures for the inhibition in test [2] and in test [3] were 22% and -4%, respectively. The outcome in test [5], in test [6], in test [7] and in test [8] was inactive.

For `O=c1c(Br)ccccc1Br`, the growth inhibition is 41% in test [1] and 94% (active) in test [4]. The figures for the inhibition in test [2] and in test [3] were 98% (active) and 0%, respectively. Further, the result in test [5], in test [6], in test [7] and in test [8] was inactive.

As for `CC=CC1CCNC(C(O)c2ccnc3ccc(OC)cc23)C1` (stereo not given), the growth inhibition is 1% in test [1] and 91% (active) in test [4]. Besides, the inhibition is -2% in test [2] and 3% in test [3]. The result in test [5], in test [6], in test [7] and in test [8] was inactive.

With `C=CCOC(=O)N1CCC(CNCc2cccc(-c3ccc(-c4nc5c(C)cccc5[nH]4)s3)c2)C1` (stereo not given), the growth inhibition in test [1] was 82% (active); in test [4] it was 101% (active). Besides, the inhibition in test [2] is 11%; in test [3] it was -6%. Further, the outcome in test [5], in test [6], in test [7] and in test [8] was inactive.

With `CCn1ccc2c(N3CCCC3=O)cc(C(=O)N[C@@H](Cc3ccccc3)[C@H](O)CNCc3cccc(OC)c3)cc21`, the growth inhibition in test [1] was 92% (active); in test [4] it was 94% (active). The results for the inhibition in test [2] and in test [3] were 4% and -5%, respectively. Further, the result in test [5], in test [6], in test [7] and in test [8] was inactive.

Take `CC(C)[C@@H](C(=O)NCc1cccc(C(F)(F)F)c1)N1C(=O)CCC1C(=O)Nc1ccc([N+](=O)[O-])cc1` (stereo not given in full): the growth inhibition in test [1] is 2%; in test [4] it was 94% (active). In addition, the inhibition was -5% in test [2] and -2% in test [3]. Besides, the outcome in test [5], in test [6], in test [7] and in test [8] was inactive.

Take `CC(C)(C)c1ccc(CNCCOc2ccc(Nc3nnc(-c4ccc(-c5ncc[nH]5)cc4)o3)c3ccccc23)cc1`: the growth inhibition in test [1] was 88% (active); in test [4], 100% (active). In addition, the inhibition is 43% in test [2] and 0% in test [3]. For the same compound, the outcome in test [5], in test [6], in test [7] and in test [8] was inactive.
